# Screen size: about 370,000 compounds; about 4,700 (1.3%) were called active.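 The calls were made as follows: active = inhibition above the plate cutoff, the mean of all test compounds on that plate plus 3 SD (cut at about 35% in these data); inactive = the rest.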 The entries come from a sample that favours actives as a whole.
# Assay: small molecules binding CAG repeat RNA – biochemical, fluorescence, primary screen (AID 651821);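 also: 0% = DMSO alone and 100% = 100 µM mitoxantrone as full dye displacement; higher means more dye released from RNA so lower well fluorescence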
# Conditions: r(CAG) RNA repeat, TO-PRO-1 dye displacement fluorescence; at 3 µM; active compounds read high
row,Structure (SMILES),inhibition
1,O=C(NCc1cccs1)C1CCN(S(=O)(=O)c2ccccc2[N+](=O)[O-])CC1,7.31% (inactive)
2,CCOc1ccc2sc(NS(=O)(=O)c3ccc(N)cc3)nc2c1,9.5% (inactive)
3,Cc1ccc2nc(-c3ccc(CN4CCC(n5cc(-c6ccccc6)[nH]c5=O)CC4)cc3)c(-c3ccccc3)nc2c1,9.33% (inactive)
4,Cc1cc(Br)cn2c(Cc3ccccc3C(F)(F)F)c(-c3ccc(C#N)cc3)nc12,7.42% (inactive)
5,CC(C)CNc1cccc2c1S(=O)(=O)N(Cc1cn(Cc3ccc(Cl)cc3)nn1)Cc1ccccc1O2,5.62% (inactive)
6,CC1CC(C)CN(S(=O)(=O)c2ccc(C(=O)NN3CCOCC3)cc2)C1 (stereo not drawn),-3.03% (inactive)
7,CSc1ccc(CN(C)CC(=O)NCc2ccc(F)cc2)cc1,-7.36% (inactive)
8,C[C@H](O)[C@@H]1C(=O)N2CCc3c([nH]c4c(-c5ccc6c(c5)OCO6)cccc34)[C@@H]2C[C@@H]1N(C)C(=O)c1ccco1,5.15% (inactive)
9,O=C(CCCCCN1C(=O)C2C3C=CC(C3)C2C1=O)Nc1ccccc1 (stereo not drawn),-0.35% (inactive)
10,O=C(CN1CCC(NC(=O)NCc2ccccc2)CC1)Nc1ccc2c(c1)OCCO2,0.82% (inactive)
11,CN1CCN(S(=O)(=O)c2cccc(C(=O)N3CCc4ccccc43)c2)CC1,0.16% (inactive)
12,CCCc1cc(=O)[nH]c(SCC(=O)Nc2ccc(C(=O)Nc3ccccc3OC)cc2)n1,31.1% (inactive)
13,O=c1ccc2cc(S(=O)(=O)Nc3ccccc3F)ccc2o1,-1.01% (inactive)
14,CC(=O)c1ccc(NC(=O)c2cc(-c3cccs3)on2)cc1,-1.84% (inactive)
15,CC1(C(=O)NS(=O)(=O)c2ccc3ccccc3c2)CCN1C(=O)C1(c2ccc(Cl)cc2)CCC1 (stereo not drawn),68.5% (active)
16,Cc1nc2ccc(C(=O)N3CCN(C(=O)C(C)(C)C)CC3)cc2n1C1CCCC1,0.89% (inactive)
17,Cc1ccccc1S(=O)(=O)NC(=O)C1(C)CCN1C(=O)Cc1ccc(Cl)cc1Cl (stereo not drawn),32.5% (inactive)
18,O=C(COC(=O)CCCN1C(=O)c2cccc3cccc(c23)C1=O)NC1CCS(=O)(=O)C1 (stereo not drawn),-0.32% (inactive)
19,O=C(COC(=O)c1ccc(O)cc1O)NNC(=O)c1cccs1,1.41% (inactive)
20,CC(OC(=O)c1ccccc1N1C(=O)C2C3CCC(C3)C2C1=O)C(=O)c1ccccc1 (stereo not drawn),-4.3% (inactive)
21,CSc1nc(-c2ccccc2)nc(C(Cl)Cl)n1,-0.59% (inactive)
22,COc1ccc(OC)c(-n2cc3c(=O)n(C)c(=O)n(C)c3c2)c1,2.65% (inactive)
23,CCc1nnc(NS(=O)(=O)c2ccc(N=Cc3c(C)[nH]n(-c4ccc(C)cc4)c3=O)cc2)s1,56.7% (active)
